Measured values reported in PubChem BioAssay (NCI).
This is part of a sample that, as a whole, favours compounds with a hit. Of some 83,000 tested, about 20% had one in any assay.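 How to read the values: 0–100, growth inhibition (40 = 60% inhibited); 0, no net growth; -100 to 0, cell death (-40 = 40% of starting cells died; -100 = all dead).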 Unmarked numbers belong to inactive results. Calls of active or inactive are those of the source. Rule for the calls: active = growth percent below 10; inactive = the rest.

Key:
Assay in all cases: NCI-60 one-dose screen, 48 h (100 = growth as untreated, 0 = no growth, -100 = all killed)
Conditions in all cases: 10 µM unless noted
T-47D breast = system: T-47D breast
BT-549 breast = system: BT-549 breast
MDA-MB-435 melanoma = system: MDA-MB-435 melanoma
SW-620 colon = system: SW-620 colon
MCF7 breast = system: MCF7 breast
HCT-116 colon = system: HCT-116 colon
HCC-2998 colon = system: HCC-2998 colon
KM12 colon = system: KM12 colon

SMILES | growth (T-47D breast) | growth (BT-549 breast) | growth (MDA-MB-435 melanoma) | growth (SW-620 colon) | growth (MCF7 breast) | growth (HCT-116 colon) | growth (HCC-2998 colon) | growth (KM12 colon)
Cl.[Pt].[c-]1ccccc1-c1ccccn1.c1ccc(P(c2ccccc2)C([PH+](c2ccccc2)c2ccccc2)[PH+](c2ccccc2)c2ccccc2)cc1 | 27.8% | 27% | 4.42% (active) | 13.6% | 3.15% (active) | 7.37% (active) | 24.9% | 5.04% (active)
O=C1C2=C(CCN(Cc3ccccc3)C2)N2CCN=C2N1Cc1ccc(C(F)(F)F)cc1 | 24.1% | 32% | 24.4% | 37% | 21.2% | 23% | 23.9% | 39.4%
CC(C)(C)c1ccc(C(=O)Nc2sc3c(c2C(N)=O)CCC(=O)C3)cc1 | -13.7% (active) | -10.3% (active) | -45.2% (active) | -36.7% (active) | 3.05% (active) | -30.5% (active) | 17.1% | -55.6% (active)
COc1ccc(-c2c(N)n[nH]c2-c2ccccc2O)cc1OC | 70% | -4.52% (active) | 93.4% | 110% | 96.5% | 94.9% | 107% | 107%
CC(C)(O)c1cccc(F)c1 | 140% | 104% | 103% | 103% | 98.4% | 93.8% | 105% | 103%
Cn1cc(-c2ccc3ncc(-c4ccc(CC(=O)Nc5cc(C(C)(C)C)nn5C)cc4)cc3c2)cn1 | -3.95% [30 µM] (active) | -2.02% [30 µM] (active) | 2.73% [30 µM] (active) | 22.2% [30 µM] | 2.17% [30 µM] (active) | 20.4% [30 µM] | 29.6% [30 µM] | -40.1% [30 µM] (active)
CN1C[C@@H](c2ccc(Cl)cc2)[C@]2(NC(=S)N(c3ccccc3)C2=O)[C@@]12C(=O)NC1C=CC(Br)=C[C@H]12 (stereo partly drawn) | 49.5% | 56% | 77.4% | 85.2% | 51.3% | 27.5% | 94.9% | 78.5%
Cc1cc(=O)c2cc3nc(-c4cccnc4)oc3c(Br)c2o1 | 201% | 103% | 107% | 99.5% | 94.9% | 99.9% | 106% | 109%
CCCCCOC(=O)c1ccc(NC(=O)CNCC(C)C)cc1 | 88.8% | 91.8% | 99.2% | 98.5% | 94.3% | 84.9% | 97.9% | 104%
COc1ccc(-c2nc3ncccn3c2/C=C/C(=O)c2cc(OC)c(OC)c(OC)c2)cc1 | 17.8% | 15.6% | 15.2% | -1.58% (active) | 3.17% (active) | -84.8% (active) | -58.4% (active) | -56.9% (active)
COc1ccc(-c2cc(-c3cc(OC)ccc3O)[nH]c(=O)c2C#N)cc1 | 45.6% | 22.1% | -0.171% (active) | 34.4% | 46.4% | 33.6% | 72.9% | 41.8%
Cc1nc(Nc2ccccn2)sc1C(=O)/C=C/c1ccc(Br)cc1 | 45.7% | 83.3% | 14.6% | 45.7% | 8.46% (active) | 72.6% | 103% | 24.2%
O=C(Nc1ccc(N2CCCCC2)c(Cl)c1)c1ccc(Br)o1 | 63% | 81.2% | -95.4% (active) | 74.2% | 49.9% | 84.3% | 111% | 70.1%
CC(C)OCCCNCC(=O)Nc1ccc(S(=O)(=O)c2ccc(NC(=O)CNCCCOC(C)C)cc2)cc1 | 103% | 102% | 101% | 87.6% | 85.8% | 81.3% | 73.8% | 99.8%
COc1cc(-c2ncn(/C=C\c3nnco3)n2)cc(C(F)(F)F)c1 | 28.9% | -13.8% (active) | 2.34% (active) | 14.6% | 8.23% (active) | 3.16% (active) | 7.01% (active) | 10.7%
O=C(NCCOCCOCCOCCNC(=O)c1cc2c(o1)C(=O)c1ccccc1C2=O)NC12CC3CC(CC(C3)C1)C2 | 9.45% (active) | -84.9% (active) | -95.9% (active) | -8.88% (active) | -63.3% (active) | 3.1% (active) | -67.6% (active) | -1.07% (active)

SMILES | growth (T-47D breast) | growth (BT-549 breast) | growth (MDA-MB-435 melanoma) | growth (SW-620 colon) | growth (MCF7 breast) | growth (HCT-116 colon) | growth (HCC-2998 colon) | growth (KM12 colon)
COc1ccc(/C(C)=N/NS(=O)(=O)c2ccc(C)cc2)cc1OC | 87.8% | 100% | 103% | 102% | 102% | 95.1% | 99.9% | 108%
CCn1c(Sc2nnc(Nc3ccccc3)s2)nc2c1c(=O)n(C)c(=O)n2C | 87.2% | 87.1% | 103% | 97.6% | 98.6% | 94.7% | 92.7% | 110%
N#Cc1c(N)nc2c(nnn2-c2cccc(C(F)(F)F)c2)c1N | 48.1% | 101% | 108% | 95.4% | 60.1% | 97.4% | 102% | 86.8%
O=C(NCOC(O)C(Cl)(Cl)Cl)NCOC(O)C(Cl)(Cl)Cl (stereo not drawn) | 89.5% | 101% | 107% | 108% | 89.6% | 99.9% | 118% | 109%
COc1cc(NC(=O)c2cc(O)c(CC=C(C)C)c(O)c2)cc2c1O[C@]1(C)CC[C@@H](O)C(C)(C)[C@H]1C2 | 7.15% (active) | 8.48% (active) | 24.2% | 14.7% | 10.5% | 23.8% | 48.7% | 31.1%
CN1C(=O)CCC(N2C(=O)c3cccc(NCCOCCOCCNC(=O)c4cc5c(o4)C(=O)c4ccccc4C5=O)c3C2=O)C1=O (stereo not drawn) | 11.1% | -95.4% (active) | -94.6% (active) | -3.3% (active) | -65% (active) | -21.9% (active) | -62.2% (active) | -11.8% (active)
COc1cc2c(cc1OC)-c1ccc3cc4c(cc3c1N(CCN(C)C)C2)OCO4 | -12.3% (active) | -2.52% (active) | 40% | 9.79% (active) | 4.64% (active) | -85.8% (active) | 26.7% | 17.1%
CCc1c(C(=O)N[C@@H]2c3cc(Cl)ccc3CC[C@@H]2O)[nH]c(C)c1C(C)=O | 70.4% | 80.7% | 97.4% | 90.1% | 85.3% | 51% | 95.4% | 71.6%
N=C(N)c1ccc(-c2ccc(/C=C/c3ccccc3)s2)cc1 | 37.8% | 93.9% | -34.9% (active) | -67.1% (active) | -74.2% (active) | -79% (active) | -63.7% (active) | -47.1% (active)
O=C(O)C1C[C@](O)(c2ccc(F)cc2)[C@@H](c2ccc(F)cc2)O1 (stereo partly drawn) | 88.2% | 71% | 99.1% | 116% | 97.5% | 100% | 115% | 131%
COc1cc(C2CC(=O)Nc3n[nH]c(-c4ccccc4)c32)cc(OC)c1OC (stereo not drawn) | 67.3% | 52.4% | -2.19% (active) | 44.5% | 47.1% | 45.1% | 68% | 51.5%
COc1cc(C2CC(c3ccc(Nc4nc(Nc5ccc(F)cc5)nc(Nc5ccc(Cl)cc5)n4)cc3)=NN2C(C)=O)cc(OC)c1OC (stereo not drawn) | 19% | 13.4% | 95.7% | 87% | 46.6% | 55.1% | 89.3% | 71.2%
CC(C)c1ccc(C(=O)OC(=O)c2ccc(C(C)C)cc2)cc1 | 95.3% | 87.9% | 97% | 114% | 98.1% | 97.4% | 102% | 123%
COc1ccc(/C(C)=C(\c2ccc(Cl)cc2)c2ccc(OCCN(C)C)cc2)cc1F | 77.3% | 87.7% | 51.5% | 54.8% | 31.8% | 43.6% | 25.4% | 34.2%
CCN(CC)CC(=O)Nc1cccc(C(=O)OC(C)C)c1 | 92% | 66% | 102% | 115% | 103% | 72.8% | 99.5% | 105%
